Data from PubChem BioAssay (NCI).
About 83,000 compounds went through this panel and 20% of them were active in at least one assay; those are over-represented in the sample as a whole.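 Negative percent growth values reflect cell death: -40 means 40% of the cells present at the start died, and -100 means all died.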 Values without a mark were called inactive. Activity calls are given as the source filed them. How the source made its calls: active means growth percent below 10; inactive means the rest.

Columns and labels:
Assay in all cases: NCI-60 one-dose screen, 48 h (100 = growth as untreated, 0 = no growth, -100 = all killed)
Conditions in all cases: 10 µM unless noted
[1] = tested on: DU-145 prostate
[2] = tested on: K-562 leukemia
[3] = tested on: MALME-3M melanoma
[4] = tested on: MDA-MB-231 breast
[5] = tested on: RXF 393 renal
[6] = tested on: SF-268 CNS
[7] = tested on: SF-295 CNS
[8] = tested on: SF-539 CNS
[9] = tested on: UACC-257 melanoma
[10] = tested on: M14 melanoma
[11] = tested on: HCT-15 colon
[12] = tested on: HT29 colon
[13] = tested on: SNB-75 CNS
[14] = tested on: SNB-19 CNS
[15] = tested on: U251 CNS
[16] = tested on: PC-3 prostate
[17] = tested on: UACC-62 melanoma
[18] = tested on: LOX IMVI melanoma
[19] = tested on: SK-MEL-28 melanoma
[20] = tested on: SK-MEL-5 melanoma

SMILES | growth [1] [%] | growth [2] [%] | growth [3] | growth [4] | growth [5] | growth [6] [%] | growth [7] [%] | growth [8] | growth [9] | growth [10] [%] | growth [11] | growth [12] | growth [13] | growth [14] [%] | growth [15] [%] | growth [16] [%] | growth [17] | growth [18] | growth [19] | growth [20] [%]
C=Cc1cnc(Nc2ccc(OC)cc2)nc1NCCCNC(=O)C1CCC1 | 46.3 | 34.3 | 52.5% | -6.62% (active) | -1.29% (active) | 28.5 | 59.6 | 22% | 70.5% | 46.8 | 35.7% | 8.04% (active) | -5.11% (active) | 57.5 | 29 | 64.2 | 82.3% | 20.4% | 80.3% | 
CCC1S/C(=N\N=C(\C)c2cc3cc(Cl)ccc3o2)N(c2ccccc2)C1=O (stereo not drawn) | 131 | 92.2 | -3.03% (active) | 89.4% | 131% | 108 | 103 | 122% | 154% | 61.5 | 107% | 111% | 110% | 101 | 99 | 84.6 | 88.9% | 85.4% | 111% | 49.5
C#CCNC(=O)[C@]1(C)CCC[C@@]2(C)[C@H]1CC=C1C=C(C(C)C)CC[C@@H]12 | 103 | 121 | 97.5% | 96.3% | 120% | 89.3 | 91.6 | 108% | 110% | 98.6 | 94.8% | 102% | 86.5% | 101 | 106 | 95.4 | 92.1% | 96.8% | 111% | 
Cc1ccccc1Nc1cc(O)c2c(=O)cc(-c3ccccc3)oc2c1 | 26.8 | 10.2 | 47.9% | 50.7% | 28% | 61.5 | 27.1 | 23.1% | 80.6% | 24.6 | 17.6% | 69.9% | -5.66% (active) | 32.6 | 36.2 | 40.6 | 43.4% | 30.9% | 51.1% | 
Cc1c(CC(=S)N2CCOCC2)nnn1-c1cccc(C(F)(F)F)c1 | 111 | 100 | 104% | 107% | 108% | 97.7 | 109 | 95.1% | 105% | 100 | 104% | 101% | 92.3% | 106 | 95.4 | 99 | 101% | 98.2% | 113% | 
Oc1ccc(/C=C/c2ccc(O)cc2)cc1 | 56.9 | 69.5 | 58.9% | 80.1% | 62.8% | 42.7 | 88.1 | -11.4% (active) | 72.3% | 65 | 33.3% | 101% | 46.9% | 89.2 | 39.1 | 55.3 | 37.4% | 44.4% | 76.9% | 
O=C1/C(=C/c2ccc(O)c(O)c2)COc2ccc(-c3ccccc3)cc21 | 26.5 | 15.3 | 41.2% | 12.9% | 16.5% | 49.4 | 42.5 | 9.83% (active) | 30.4% | 45.9 | -31.2% (active) | 15% | 21.1% | 56.2 | 22.3 | 19.9 | -13.6% (active) | 4.79% (active) | -11.5% (active) | 
CCc1n(Cc2ccc3ccccc3n2)cc[n+]1Cc1ccc2ccccc2n1 | 51.7 | 24.9 | -9.45% (active) | 31.1% | 46.6% | 29.6 | 64.7 | 24.5% | -16.5% (active) | 46.6 | 92.2% | -4.83% (active) | 29.5% | 20.9 | 12.3 | 19 | 12.4% | 26.1% | 15.9% | 
